Bioassay records (PubChem BioAssay)
ROC1-CUL1 inh: inhibitors of human ROC1-CUL1 ubiquitin ligase activity. P62877+Q13616. in vitro K48 di-Ub FRET, acceptor:donor ratio, 45 min. inhibition, % at 10 µM. 140,000 compounds, 0.6% hits; in the data active means inhibition above about 25%
Target sequence (P62877 whole entry, looked up): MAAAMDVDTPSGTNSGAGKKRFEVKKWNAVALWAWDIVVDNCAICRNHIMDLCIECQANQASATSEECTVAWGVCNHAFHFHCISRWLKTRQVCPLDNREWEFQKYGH
Target sequence (Q13616 whole entry, looked up): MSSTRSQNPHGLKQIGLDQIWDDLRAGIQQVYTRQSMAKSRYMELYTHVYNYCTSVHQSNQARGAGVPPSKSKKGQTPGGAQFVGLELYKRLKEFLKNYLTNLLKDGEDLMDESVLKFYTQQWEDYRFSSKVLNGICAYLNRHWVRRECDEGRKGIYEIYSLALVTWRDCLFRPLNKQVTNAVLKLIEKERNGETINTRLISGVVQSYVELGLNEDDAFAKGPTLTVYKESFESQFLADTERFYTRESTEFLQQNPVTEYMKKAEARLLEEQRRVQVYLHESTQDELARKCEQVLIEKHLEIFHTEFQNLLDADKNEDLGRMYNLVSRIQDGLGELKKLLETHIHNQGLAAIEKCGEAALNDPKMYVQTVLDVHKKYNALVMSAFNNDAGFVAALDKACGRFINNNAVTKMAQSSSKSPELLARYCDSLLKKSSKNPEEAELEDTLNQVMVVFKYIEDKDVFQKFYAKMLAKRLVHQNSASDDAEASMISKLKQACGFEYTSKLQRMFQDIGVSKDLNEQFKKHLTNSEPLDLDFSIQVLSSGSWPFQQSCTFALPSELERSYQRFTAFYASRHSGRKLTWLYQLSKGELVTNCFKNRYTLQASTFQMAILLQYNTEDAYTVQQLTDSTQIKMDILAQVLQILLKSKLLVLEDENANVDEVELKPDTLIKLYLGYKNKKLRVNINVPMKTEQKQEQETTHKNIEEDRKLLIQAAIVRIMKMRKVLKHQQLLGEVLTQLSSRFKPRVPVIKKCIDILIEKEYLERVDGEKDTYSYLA
Numbers without * were called inactive. Only a selection was taken, and hits are over-represented in it overall.

SMILES | ROC1-CUL1 inh
COc1cc(OC)nc(Oc2cccc(Cl)c2)n1 | -1.0
CCCCC1C(=O)N=C2CC(c3ccccc3)CC(=O)C2C1=O (stereo not drawn) | 27.7*
OCCNc1cc2nccnc2cc1F | -6.0
Cc1csc(NC(=O)CSc2nnc(COc3ccccc3)n2N)n1 | 0.5
CCc1ccc(CN2CCC(N3CCCC(C(=O)NC4CC4)C3)CC2)cc1 (stereo not drawn) | 3.1
Cc1ccc(SCc2cc(=O)[nH]c(SC(C(=O)c3ccccc3)c3ccccc3)n2)cc1 (stereo not drawn) | 5.3
O=C1OC(c2ccccc2)=N/C1=C\c1ccc(-c2ccc(C(=O)O)cc2)o1 | 12.7
CC(=O)Oc1c(/C=C(\C#N)C(N)=O)[nH]c2ccccc12 | 46.8*
O=C(N/N=C/c1ccc(Sc2nc3ccccc3[nH]2)o1)c1ccccc1[N+](=O)[O-] | 9.8
CCOC(=O)NC1(C(Cl)(Cl)Cl)Oc2ccc(Cl)cc2O1 (stereo not drawn) | 1.7
CC1=NN(c2cc(S(=O)(=O)O)cc(C(=O)O)c2O)C(=O)C1 | 69.2*
Cc1cc(C)c(NC(=S)NC(=O)CC(C)C)c(C)c1 | 2.6
COc1cc(/C=C2/C(=O)N(c3ccc(S(=O)(=O)O)cc3)N=C2C)ccc1OC(=O)c1cccs1 | 55.9*
CCOc1cc(/C=C2/SC(=O)N(C(C)C)C2=O)c(Br)cc1OCC(=O)Nc1ccccc1 | 1.6
O=C(Oc1ccc(N2C(=O)CCC2=O)cc1)c1ccccc1 | 2.3
CC1C(=Nc2ccc3c4c(cc(=O)n3C)-c3ccccc3C(=O)c24)C(=O)N(c2ccccc2)N1C (stereo not drawn) | 21.8
CCOc1cc(C2C(C(=O)c3cc4ccccc4o3)C(=O)C(=O)N2c2nnc(SCc3ccccc3Cl)s2)ccc1O (stereo not drawn) | 33.3*
COc1ccc(N2C(=O)/C(=C/c3cc(C)n(-c4ccc(Cl)c(C(=O)O)c4)c3C)C(=O)NC2=S)c(OC)c1 | 79.5*
Cc1cc(C)cc(N2C(=O)NC(=O)/C(=C/c3ccc(-c4cccc(C(=O)O)c4)o3)C2=O)c1 | 85.1*
COC(=O)c1cc(CNC(=O)C2CCCCC2)cc(NS(=O)(=O)c2cccc(C(F)(F)F)c2)c1 | -3.6
CC(=O)c1cccc(Nc2nc(-c3ccccn3)cs2)c1 | 7.3
CCc1ccc(OCC(=O)NNC(=O)CSc2nc(N)cc(N)n2)cc1 | -4.6
Cc1nc2sc3c(c2c(=O)n1-c1ccc(Br)cc1)CCC3 | -0.2
O=C1C=CC2=C(c3ccccc3C(=O)O)C3C=CC(=O)C(Br)C3OC2=C1Br (stereo not drawn) | 113.3*
C[n+]1c2ccccc2n2nc3c(cc21)c1cccnc1c1ncccc31 | -4.0
SMILES | ROC1-CUL1 inh
COc1cccc(OCc2cc(C(=O)N3CCN(c4ncccn4)CC3)n[nH]2)c1 | 5.4
Cc1ccc2cc(C3=C/C(=C/c4ccc(N5CCOCC5)o4)C(=O)O3)ccc2c1 | 95.9*
O=C(O)COc1ccc(/C=C2\SC(=O)N(c3cccc(Cl)c3)C2=O)cc1 | -10.0
C=CCN1C(=O)/C(=C/c2ccc(-c3ccc(C(=O)O)cc3)o2)SC1=S | 5.2
O=C1NN(c2ccc(F)c(Cl)c2)C(=O)/C1=C\c1cccc(OC(=O)c2cccs2)c1 | 97.1*
CN1C(=S)N(c2ccc(Cl)cc2)C(=O)/C1=C/c1cn(CC(=O)NCc2ccco2)c2ccccc12 | 6.7
O=C(Nc1ccccc1O)c1cccnc1Cl | -2.8
COc1cc(NCCCCCCCN)c2ncccc2c1 | -3.3
CC(=O)Sc1ccc(N2C(=O)CCC2=O)cc1 | 36.7*
CCN(CC)CCN=C(N)C(C#N)CC1=Nc2ccccc2C1=O (stereo not drawn) | 0.3
O=C(Nc1ccc2oc(-c3cccnc3)nc2c1)c1ccc(-c2ccccc2)o1 | 3.9
CN(C)CCCN1Cc2ccccc2Sc2ccccc21 | -4.1
O=C(Nc1ccc2nc(SCC(=O)N3CCOCC3)sc2c1)c1cccc(F)c1 | 4.5
OCc1ccc(Sc2ccc(Cl)cc2)s1 | 0.9
COc1c(I)cc(I)cc1/C=C1/C(=O)NN(c2ccc(Cl)cc2)C1=O | 46.5*
O=C1C=C(c2ccccc2)OC(=O)C1 | 1.4
N#C/C(=C/c1ccc([N+](=O)[O-])o1)C(=O)O | 73.2*
CC(Oc1ccccc1)c1nn2c(Cc3ccccc3)nnc2s1 (stereo not drawn) | -5.5
COc1ccc(C(=O)C2C(=O)C(=O)N(CCN(C)C)C2c2ccc(OCc3ccccc3)cc2)cc1 (stereo not drawn) | -4.7
O=C1NC(=S)N(c2ccc(F)cc2)C(=O)/C1=C\c1ccc(N2CCOCC2)o1 | -3.6
COc1ccc2c(c1)SC[C@@]1(C)C2=CCC2(C)C(=O)CC[C@]21C (stereo partly drawn) | 9.3
O=C1C(Cl)=CC(=NS(=O)(=O)c2cccs2)c2ccccc21 | 41.4*
Cc1cc(C=C2C(=O)NC(=S)NC2=O)c(C)n1-c1sc2c(c1C(=O)Nc1ccccc1)CCCC2 | -1.6
CC(C)Oc1ccc(C(=O)C2C(=O)C(=O)N(c3ccccn3)C2c2ccc(Cl)cc2)cc1 (stereo not drawn) | -4.1
COc1ncccc1-c1nc(C2(c3ccc(F)cc3)CCOC2)no1 (stereo not drawn) | 10.0
SMILES | ROC1-CUL1 inh
CC(=O)NCc1cc(=O)[nH]c(Cc2cccc(Cl)c2)n1 | -5.5
COc1cc(/C=C/c2nn(-c3ccc(Br)cc3)c3c(=O)ccccc23)cc(OC)c1OC | 5.8
CCOC(=O)C1=CN(c2ccc(F)cc2)C=C(C(=O)OCC)C1c1cccc(Cl)c1 | -3.3
COc1cccc(/C=C2/C(=O)NC(=O)N(c3cc(C)cc(C)c3)C2=O)c1O | 12.1
COc1ccc(C(=O)OCC(=O)c2ccc(OC(=O)c3ccccc3)cc2)cc1 | 6.0
CC(C)NS(=O)(=O)c1cccnc1Cl | -12.4
CCN(C)c1ccc(C=C2C(=O)N(C)C(=O)N(C)C2=O)cc1 | 1.4
CC1(C)C[C@@H]2C[C@@](C)(CN2C(=O)c2coc(Cn3cnc4ccccc43)n2)C1 | -3.2
CC(C)c1ccc(/C=C/C(=O)NCc2ccc3c(c2)OCO3)cc1 | -0.1
CC1(C)C2Cc3nc4c(cc3C1C2)CCC4 (stereo not drawn) | 1.5
CC1=C(C(=O)OCc2ccccc2)C2(C(=O)Nc3ccc(Br)cc32)C(C(=O)OCc2ccccc2)C(=N)O1 (stereo not drawn) | -2.8
CC(=O)c1cccc(NC(=O)/C=C/c2ccc(Br)cc2)c1 | 5.1
O=C1C(=O)N(c2nccs2)C(c2ccc(Cl)cc2)C1C(=O)c1ccccc1 (stereo not drawn) | 63.6*
COc1cc(/C=C2/C(=O)N(c3ccc(Cl)c(Cl)c3)N=C2C)ccc1OCc1ccccc1 | -0.5
CCN(CC)c1ccc(/C=N/NC(=O)COc2c(F)c(F)cc(F)c2F)c(O)c1 | -3.2
CCN=C1CC=CC=C(C(=O)/C=C/c2cc(OC)ccc2OC)C1=O | 8.4
O=C(O)c1ccc(N2N=C(c3ccccc3)/C(=C/c3ccco3)C2=O)cc1 | 33.1*
O=C1c2ccccc2C(=O)C(O)(O)C1(O)O | 99.9*
COc1ccc(/C=C\C(=O)Nc2c(F)c(F)cc(F)c2F)cc1COc1ccc(Br)cc1 | -2.4
COc1ccc(C2C3=C(N=c4s/c(=C/c5c[nH]c6ccccc56)c(=O)n42)c2ccccc2CC3)cc1OC (stereo not drawn) | -3.0
COc1ccc(NC(=O)CSc2ncc3c(n2)-c2cc(Cl)ccc2N(Cc2ccccc2F)S3(=O)=O)cc1 | 44.8*
CCOc1ccc2nc3cc(NC(=O)c4ccco4)ccc3c(N)c2c1 | 97.4*
O=S(=O)(C1=COCC1[C@H](O)c1ccccc1)c1ccccc1 (stereo partly drawn) | -3.7
Cc1ccc(C=Nc2c(N)[nH]c(=O)[nH]c2=O)cc1 | -8.6
O=C1NN(c2ccccc2)C(=O)/C1=C/c1ccc(OCc2ccccc2)cc1 | -12.7
SMILES | ROC1-CUL1 inh
Cc1ccc(/C=C2\SC(=Nc3ccc(C)c(C)c3)NC2=O)o1 | -4.7
CCOc1cc(/C=C2\C(=O)NN(c3ccccc3)C2=O)cc(Br)c1OCCCOc1ccc(Cl)cc1 | -15.1
CC1(C)OC2OC(C(O)c3cc(O)c4c(c3O)C(=O)c3ccccc3C4=O)C(C)(O)C2O1 (stereo not drawn) | 64.5*
CCCCOc1ccc(C(=O)C2C(=O)C(=O)N(CCCOC)C2c2ccc(O)c(OC)c2)cc1C (stereo not drawn) | 1.4
Cc1nnc(N2C(=O)C(=O)C(C(=O)c3cc4ccccc4o3)C2c2ccc(Cl)c(Cl)c2)s1 (stereo not drawn) | -8.7
CCOC(=O)c1sc(NC(=O)c2cc3nc(-c4ccccc4)cc(-c4ccccc4)n3n2)c(C(=O)OCC)c1C | -7.3
